In PubChem BioAssay one finds inhibition data, which are given here for three molecules.

Where “and” joins values, the source holds several entries; their conditions need not be identical. Equal values may be shown once. Calls of active or inactive are those of the source. Rule as the data show it, unless noted: active = inhibition above about 80%; inactive = the rest.

The first assay can be described thus: HTB85 osteosarcoma cell growth inhibition, synergistic combos for chromothripsis tumors, BGB or cisplatin IC20 combos (AID 1671453).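 Also: cells exposed for 96 hours before readout; 0% = vehicle DMSO and 100% = high DMSO killing control.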 To be noted: HTB85 osteosarcoma cells, drug combinations, single agent, at 5 µM, stronger effect = higher value.
In general, inhibition refers to the relative decrease from the control value, in per cent. On to `COc1c(N2CC3CCCNC3C2)c(F)cc2c(=O)c(C(=O)O)cn(C3CC3)c12` (stereo unspecified), for which the inhibition was 12% and -3.92%.

Take `Cc1ccc(NC(=O)CCCCCC(=O)Nc2ccccc2N)cc1`: the inhibition turned out to be 12.7%.

As for `Nc1ccccc1NC(=O)CCCCCCC(=O)Nc1ccccc1`, the inhibition was 11.1% and 13.2%.

The next assay in a line: CRL2098 osteosarcoma cell growth inhibition, synergistic combos for chromothripsis tumors, BGB or cisplatin IC20 combos (AID 1671454).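 Also: cells exposed for 96 h before readout; 0% = vehicle DMSO and 100% = killing by high DMSO.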 To be noted: CRL2098 osteosarcoma cells, drug combinations, at 0.5 µM, stronger effect = higher value.
On to `COc1c(N2CC3CCCNC3C2)c(F)cc2c(=O)c(C(=O)O)cn(C3CC3)c12` (stereo unspecified), for which the inhibition was -38.5% (inactive) and -21% (inactive).

Turning to `Cc1ccc(NC(=O)CCCCCC(=O)Nc2ccccc2N)cc1`, the inhibition was -71% (inactive).

Consider `Nc1ccccc1NC(=O)CCCCCCC(=O)Nc1ccccc1`, for which the inhibition was -31.9% (inactive) and -38.7% (inactive).

Still in this assay, the particulars now being: CRL2098 osteosarcoma cells, drug combinations, measured here: combination with BGB at IC20, at 0.5 µM, stronger effect = higher value.
With `COc1c(N2CC3CCCNC3C2)c(F)cc2c(=O)c(C(=O)O)cn(C3CC3)c12` (stereo unspecified), the inhibition was -15.6% and -12.1%.

On to `Cc1ccc(NC(=O)CCCCCC(=O)Nc2ccccc2N)cc1`, for which the inhibition was -75.9%.

Consider `Nc1ccccc1NC(=O)CCCCCCC(=O)Nc1ccccc1`, for which the inhibition was -43.5% and -26.6%.

Still in this assay, the particulars now being: CRL2098 osteosarcoma cells, drug combinations, measured here: combination with cisplatin at IC20, at 0.5 µM, stronger effect = higher value.
On to `COc1c(N2CC3CCCNC3C2)c(F)cc2c(=O)c(C(=O)O)cn(C3CC3)c12` (stereo unspecified), for which the inhibition is -75% and -24%.

Consider `Cc1ccc(NC(=O)CCCCCC(=O)Nc2ccccc2N)cc1`, for which the inhibition was -67.2%.

On to `Nc1ccccc1NC(=O)CCCCCCC(=O)Nc1ccccc1`, for which the inhibition is -10.1% and -25.3%.

Another assay is described as follows: HD-MB03 medulloblastoma cell growth inhibition, synergistic combos for chromothripsis tumors, BGB or cisplatin IC20 combos (AID 1671455; in the data active = inhibition above about 83%;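 also: 0% = vehicle DMSO and 100% = high DMSO as cytotoxic control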). To be noted: HD-MB03 medulloblastoma cells, at 0.5 µM, stronger effect = higher value.
On to `COc1c(N2CC3CCCNC3C2)c(F)cc2c(=O)c(C(=O)O)cn(C3CC3)c12` (stereo unspecified), for which the inhibition is -1.44% (inactive) and -1.69% (inactive).

On to `Cc1ccc(NC(=O)CCCCCC(=O)Nc2ccccc2N)cc1`, for which the inhibition is -7.72% (inactive).

Take `Nc1ccccc1NC(=O)CCCCCCC(=O)Nc1ccccc1`: the inhibition is -7.05% (inactive) and -2.46% (inactive).

The same assay, now with this note: HD-MB03 medulloblastoma cells, measured here: combo with BGB at IC20, at 0.5 µM, stronger effect = higher value.
On to `COc1c(N2CC3CCCNC3C2)c(F)cc2c(=O)c(C(=O)O)cn(C3CC3)c12` (stereo unspecified), for which the inhibition was -9.81% and -2.86%.

On to `Cc1ccc(NC(=O)CCCCCC(=O)Nc2ccccc2N)cc1`, for which the inhibition stood at 0.828%.

In the case of `Nc1ccccc1NC(=O)CCCCCCC(=O)Nc1ccccc1`, the inhibition is -17.3% and -8.59%.

Still in this assay, the particulars now being: HD-MB03 medulloblastoma cells, measured here: combo with cisplatin at IC20, at 0.5 µM, stronger effect = higher value.
Take `COc1c(N2CC3CCCNC3C2)c(F)cc2c(=O)c(C(=O)O)cn(C3CC3)c12` (stereo unspecified): the inhibition was 5.04% and -2.25%.

As to `Cc1ccc(NC(=O)CCCCCC(=O)Nc2ccccc2N)cc1`, the inhibition is -9.85%.

On to `Nc1ccccc1NC(=O)CCCCCCC(=O)Nc1ccccc1`, for which the inhibition was -8.12% and 7.03%.

Another assay can be described thus: UWB1.289 ovarian carcinoma cell growth inhibition, synergistic combos for chromothripsis tumors, BGB or cisplatin combos (AID 1671456).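 Also: cells exposed to compound for four days; 0% = vehicle DMSO and 100% = killing by high DMSO.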 Conditions: UWB1.289 ovarian carcinoma cells, at 0.5 µM, stronger effect = higher value.
`COc1c(N2CC3CCCNC3C2)c(F)cc2c(=O)c(C(=O)O)cn(C3CC3)c12` (stereo unspecified): the inhibition is 0.61% (inactive) and 5% (inactive).

As to `Cc1ccc(NC(=O)CCCCCC(=O)Nc2ccccc2N)cc1`, the inhibition is -13.2% (inactive).

For `Nc1ccccc1NC(=O)CCCCCCC(=O)Nc1ccccc1`, the inhibition is -2.22% (inactive) and -4.15% (inactive).

Staying with this assay, now noted: UWB1.289 ovarian carcinoma cells, measured here: inhibition with BGB combination, at 0.05 µM, stronger effect = higher value.
As for `COc1c(N2CC3CCCNC3C2)c(F)cc2c(=O)c(C(=O)O)cn(C3CC3)c12` (stereo unspecified), the inhibition is -8.87% and -16%.

Consider `Cc1ccc(NC(=O)CCCCCC(=O)Nc2ccccc2N)cc1`, for which the inhibition was -44.6%.

On to `Nc1ccccc1NC(=O)CCCCCCC(=O)Nc1ccccc1`, for which the inhibition was -17% and -12.6%.

Staying with this assay, now noted: UWB1.289 ovarian carcinoma cells, measured here: inhibition with cisplatin combination, at 0.05 µM, stronger effect = higher value.
On to `COc1c(N2CC3CCCNC3C2)c(F)cc2c(=O)c(C(=O)O)cn(C3CC3)c12` (stereo unspecified), for which the inhibition is -17.8% and -13.4%.

For the molecule `Cc1ccc(NC(=O)CCCCCC(=O)Nc2ccccc2N)cc1`, the inhibition is -27.1%.

For `Nc1ccccc1NC(=O)CCCCCCC(=O)Nc1ccccc1`, the inhibition was -16.5% and -4.91%.

Another assay can be described thus: LFS_MB_2R medulloblastoma cell growth inhibition, synergistic combos for chromothripsis tumors, cisplatin combos (AID 1671457).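 Also: cells exposed to compound for four days before readout.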 Conditions: LFS_MB_2R medulloblastoma cells, at 0.5 µM, stronger effect = higher value.
Take `COc1c(N2CC3CCCNC3C2)c(F)cc2c(=O)c(C(=O)O)cn(C3CC3)c12` (stereo unspecified): the inhibition is -15.9% (inactive) and -16.5% (inactive).

Turning to `Cc1ccc(NC(=O)CCCCCC(=O)Nc2ccccc2N)cc1`, the inhibition was -23.5% (inactive).

As for `Nc1ccccc1NC(=O)CCCCCCC(=O)Nc1ccccc1`, the inhibition is -23.5% (inactive) and -15.8% (inactive).

Still in this assay, the particulars now being: LFS_MB_2R medulloblastoma cells, measured here: combination with cisplatin, at 0.5 µM, stronger effect = higher value.
In the case of `COc1c(N2CC3CCCNC3C2)c(F)cc2c(=O)c(C(=O)O)cn(C3CC3)c12` (stereo unspecified), the inhibition is -17.1% and -8.11%.

For `Cc1ccc(NC(=O)CCCCCC(=O)Nc2ccccc2N)cc1`, the inhibition was -17.5%.

With `Nc1ccccc1NC(=O)CCCCCCC(=O)Nc1ccccc1`, the inhibition was -37.7% and -10.7%.

Staying with this assay, now noted: LFS_MB_2R medulloblastoma cells, measured here: combination with cisplatin, at 5 µM, stronger effect = higher value.
Regarding `COc1c(N2CC3CCCNC3C2)c(F)cc2c(=O)c(C(=O)O)cn(C3CC3)c12` (stereo unspecified), the inhibition is -13.1% and -7.1%.

On to `Cc1ccc(NC(=O)CCCCCC(=O)Nc2ccccc2N)cc1`, for which the inhibition came out at 50.2%.

As to `Nc1ccccc1NC(=O)CCCCCCC(=O)Nc1ccccc1`, the inhibition is 7.67% and 25.4%.

The next assay is described as follows: MDA-MB-436 breast carcinoma cell growth inhibition, synergistic combos for chromothripsis tumors, BGB or cisplatin combos (AID 1671458; call rule not given here;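 also: cells exposed for 96 hours; 0% = vehicle DMSO and 100% = killing by high DMSO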). Conditions: MDA-MB-436 breast carcinoma growth inhibition, drug combinations; at 0.5 µM; stronger effect = higher value.
`COc1c(N2CC3CCCNC3C2)c(F)cc2c(=O)c(C(=O)O)cn(C3CC3)c12` (stereo unspecified): the inhibition is -3.8% (inactive) and -6.04% (inactive).

For the molecule `Cc1ccc(NC(=O)CCCCCC(=O)Nc2ccccc2N)cc1`, the inhibition was -27.5% (inactive).

Consider `Nc1ccccc1NC(=O)CCCCCCC(=O)Nc1ccccc1`, for which the inhibition is -14.6% (inactive) and -1.03% (inactive).

Staying with this assay, now noted: MDA-MB-436 breast carcinoma growth inhibition, drug combinations; measured here: BGB combination; at 0.5 µM; stronger effect = higher value.
Consider `COc1c(N2CC3CCCNC3C2)c(F)cc2c(=O)c(C(=O)O)cn(C3CC3)c12` (stereo unspecified), for which the inhibition is -11.6% and -4.26%.

Consider `Cc1ccc(NC(=O)CCCCCC(=O)Nc2ccccc2N)cc1`, for which the inhibition is -25.9%.

`Nc1ccccc1NC(=O)CCCCCCC(=O)Nc1ccccc1`: the inhibition is -7.46% and 0.27%.

Still in this assay, the particulars now being: MDA-MB-436 breast carcinoma growth inhibition, drug combinations; measured here: BGB combination; at 5 µM; stronger effect = higher value.
For the molecule `COc1c(N2CC3CCCNC3C2)c(F)cc2c(=O)c(C(=O)O)cn(C3CC3)c12` (stereo unspecified), the inhibition is -20.6% and -9.9%.

For the molecule `Cc1ccc(NC(=O)CCCCCC(=O)Nc2ccccc2N)cc1`, the inhibition is -14.6%.

For the molecule `Nc1ccccc1NC(=O)CCCCCCC(=O)Nc1ccccc1`, the inhibition is 5.07% and 2.02%.

The assay is the same for the next values; noted with them: MDA-MB-436 breast carcinoma growth inhibition, drug combinations; measured here: cisplatin combination; at 0.5 µM; stronger effect = higher value.
Take `COc1c(N2CC3CCCNC3C2)c(F)cc2c(=O)c(C(=O)O)cn(C3CC3)c12` (stereo unspecified): the inhibition is -1.34% and -15%.

Regarding `Cc1ccc(NC(=O)CCCCCC(=O)Nc2ccccc2N)cc1`, the inhibition is -44.2%.

As to `Nc1ccccc1NC(=O)CCCCCCC(=O)Nc1ccccc1`, the inhibition is -38.4% and 3.8%.
